The values below come from PubChem BioAssay AID1745853 (National Center for Advancing Translational Sciences (NCATS), 2022).

The campaign covered roughly 25,000 compounds. About 970 (3.9%) were called active. Not shown: some 8% with an inconclusive outcome. The rule behind the calls is not given here. Only a selection was taken, and actives are over-represented in it overall.

Test in all cases: Primary Screen for Target Class Profiling of Small Molecule Inhibitors of Methyltransferases
Assay [1] has as its target Catechol O-methyltransferase (Homo sapiens) (UniProt P21964). The conditions noted are these: purified enzyme, MTase-Glo SAH luminescence; activity change, negative = inhibition: at 40 µM, stronger effect = lower value; outcome: 40 uM. The method in brief:
(§1)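 Each enzyme was assayed with SAM and its substrate. SAH formation detected by MTase-Glo luminescence; single-point 40 uM screen[…].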

Assay [2] deals with Glycine N-methyltransferase (Homo sapiens) (UniProt Q14749). The conditions noted are these: purified enzyme, MTase-Glo SAH luminescence; measured here: GNMT inhibition; at 40 µM; stronger effect = lower value. The method in brief:
as §1

Assay [3] has as its target Guanidinoacetate N-methyltransferase (Homo sapiens) (UniProt Q14353). To be noted: purified enzyme, MTase-Glo SAH luminescence; measured here: GAMT inhibition; at 40 µM; stronger effect = lower value. The method in brief:
as §1

Assay [4] has as its target Histamine N-methyltransferase (Homo sapiens) (UniProt P50135). The conditions noted are these: purified enzyme, MTase-Glo SAH luminescence; measured here: HNMT inhibition; at 40 µM; stronger effect = lower value. The method in brief:
as §1

Assay [5] deals with Nicotinamide N-methyltransferase (Homo sapiens) (UniProt P40261). The conditions noted are these: purified enzyme, MTase-Glo SAH luminescence; measured here: NNMT inhibition; at 40 µM; stronger effect = lower value. In a few lines:
as §1

Assay [6] concerns the target Phenylethanolamine N-methyltransferase (Homo sapiens) (UniProt P11086). To be noted: purified enzyme, MTase-Glo SAH luminescence; measured here: PNMT inhibition; at 40 µM; stronger effect = lower value. In a few lines: as §1
% is set by controls: 0 for no effect and ±100 for the full control effect.

Phenylethanolamine N-methyltransferase (Homo sapiens), sequence (P11086 whole entry, looked up): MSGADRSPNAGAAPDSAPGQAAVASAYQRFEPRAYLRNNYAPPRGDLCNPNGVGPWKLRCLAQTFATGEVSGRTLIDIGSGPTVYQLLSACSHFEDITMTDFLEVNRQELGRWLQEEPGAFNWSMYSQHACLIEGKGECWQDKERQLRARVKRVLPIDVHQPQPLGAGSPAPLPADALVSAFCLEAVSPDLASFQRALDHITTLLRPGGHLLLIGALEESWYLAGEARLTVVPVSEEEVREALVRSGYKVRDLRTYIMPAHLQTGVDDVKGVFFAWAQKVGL
Nicotinamide N-methyltransferase (Homo sapiens), sequence (P40261 whole entry, looked up): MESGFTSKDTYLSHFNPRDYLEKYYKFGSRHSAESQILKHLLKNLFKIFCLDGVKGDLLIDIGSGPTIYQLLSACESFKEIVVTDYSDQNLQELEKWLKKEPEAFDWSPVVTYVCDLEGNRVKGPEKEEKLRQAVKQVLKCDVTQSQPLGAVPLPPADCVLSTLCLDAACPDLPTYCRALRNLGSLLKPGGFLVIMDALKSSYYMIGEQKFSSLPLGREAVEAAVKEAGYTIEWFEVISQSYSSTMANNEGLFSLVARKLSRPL
Catechol O-methyltransferase (Homo sapiens), sequence (P21964 whole entry, looked up): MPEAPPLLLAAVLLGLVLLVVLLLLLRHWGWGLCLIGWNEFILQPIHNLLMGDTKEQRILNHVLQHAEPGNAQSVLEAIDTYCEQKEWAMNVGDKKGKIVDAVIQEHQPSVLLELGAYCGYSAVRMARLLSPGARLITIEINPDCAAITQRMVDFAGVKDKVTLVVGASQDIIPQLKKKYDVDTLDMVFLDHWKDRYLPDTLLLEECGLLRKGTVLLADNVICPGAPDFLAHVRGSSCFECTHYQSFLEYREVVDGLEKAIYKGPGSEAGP
Histamine N-methyltransferase (Homo sapiens), sequence (P50135 whole entry, looked up): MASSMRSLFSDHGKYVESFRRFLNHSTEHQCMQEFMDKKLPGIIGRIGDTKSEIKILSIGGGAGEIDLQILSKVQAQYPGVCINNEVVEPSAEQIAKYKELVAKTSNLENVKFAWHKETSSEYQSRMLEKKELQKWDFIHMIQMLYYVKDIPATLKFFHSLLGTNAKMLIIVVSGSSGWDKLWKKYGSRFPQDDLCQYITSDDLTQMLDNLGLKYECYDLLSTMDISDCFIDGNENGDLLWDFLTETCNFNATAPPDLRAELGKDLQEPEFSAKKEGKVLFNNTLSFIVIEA
Glycine N-methyltransferase (Homo sapiens), sequence (Q14749 whole entry, looked up): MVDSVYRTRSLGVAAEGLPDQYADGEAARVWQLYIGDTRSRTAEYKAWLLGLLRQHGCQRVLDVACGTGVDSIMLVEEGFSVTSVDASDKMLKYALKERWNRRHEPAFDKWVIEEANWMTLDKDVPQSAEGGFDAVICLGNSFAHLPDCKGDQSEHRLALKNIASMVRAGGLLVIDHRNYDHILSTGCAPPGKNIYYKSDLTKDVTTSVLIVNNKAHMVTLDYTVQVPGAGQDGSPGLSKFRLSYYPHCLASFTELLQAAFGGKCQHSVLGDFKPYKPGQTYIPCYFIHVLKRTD

With `CCCC1c2ccc(C)n2CCN1C(=O)Nc1ccc(OCC)cc1` (centres undefined), the activity change, negative = inhibition in assay [1] is 1.32% (inactive); in assay [2], 1.56%; in assay [3] it was 0%; in assay [4] it was -0.12%; in assay [5] it was 2.78%; in assay [6] it was 1.21%.
As for `O=C(Nc1ccccc1Cl)N1CCn2cccc2C1Cc1ccccc1` (centres undefined), the activity change, negative = inhibition in assay [1] is 8.91% (inactive); in assay [2], -4.49%; in assay [3], 0%; in assay [4], 0.539%; in assay [5] it was -1.29%; in assay [6], 1%.
Consider `CN1C(=O)C2(CCN(Cc3cccn3C)C2)c2ccccc21` (centres undefined), for which the activity change, negative = inhibition in assay [1] is -4.01% (inactive); in assay [2], -11.7%; in assay [3], -5.16%; in assay [4] it was -17.5%; in assay [5] it was -15.9%; in assay [6] it was -0.794%.
Take `CCC[C@H]1CN(C(=O)c2ccc3c(c2)NC(=O)CN3)C[C@@H]1N`: the activity change, negative = inhibition in assay [1] is -3.16% (inactive); in assay [2], -3.38%; in assay [3] it was -8.81%; in assay [4], -2.88%; in assay [5], -6.82%; in assay [6], -2.87%.
On to `COc1cc(O)c(C(=O)CCc2ccc(O)cc2)c(O[C@@H]2O[C@H](CO)[C@@H](O)[C@H](O)[C@H]2O)c1`, for which the activity change, negative = inhibition in assay [1] was -58.4% (active); in assay [2] it was -3.53%; in assay [3], -12.8%; in assay [4] it was 2.69%; in assay [5] it was -20.7%; in assay [6], -1.39%.
With `COCCN1CC2(CCC1=O)CCN(C(=O)[C@@H]1C[C@@H](O)CN1)CC2`, the activity change, negative = inhibition is 4.29% (inactive) in assay [1]; -0.827% in assay [2]; -1.32% in assay [3]; 1.21% in assay [4]; 0.29% in assay [5]; -19.8% in assay [6].
As for `O=C(/C=C/c1ccc(CN(CCO)CCc2c[nH]c3ccccc23)cc1)NO`, the activity change, negative = inhibition is 19.6% (active) in assay [1]; -17.2% in assay [2]; -68.8% in assay [4]; -31% in assay [5]; 12.3% in assay [6].
For the compound `O=C1Nc2ccc(O)cc2O[C@H]1O[C@@H]1O[C@H](CO)[C@@H](O)[C@H](O)[C@H]1O`, the activity change, negative = inhibition was 2.34% (inactive) in assay [1]; 1.1% in assay [2]; 7.9% in assay [3]; 2.99% in assay [4]; -5.97% in assay [5]; 2.07% in assay [6].
For `CCOC(=O)c1cc2n(n1)CC(C)(C(=O)NCc1ccc(F)cc1)N(Cc1ccccc1OC)C2=O` (centres undefined), the activity change, negative = inhibition in assay [1] was -3.88% (inactive); in assay [2] it was -3.75%; in assay [3], 3.18%; in assay [4], 0.898%; in assay [5], -7.43%; in assay [6] it was -5.73%.
For the compound `CCCCCCc1cc2c(-c3ccccc3)cc(=O)oc2cc1OCC(N)=O`, the activity change, negative = inhibition was -7.58% (inactive) in assay [1]; -9.86% in assay [2]; 1.37% in assay [3]; -0.051% in assay [4]; -9% in assay [5]; -8.85% in assay [6].
`COCCn1c2c(c(=O)n1-c1ccccc1)CCN(Cc1cccc(C#N)c1)C2`: the activity change, negative = inhibition is -2.46% (inactive) in assay [1]; -6.45% in assay [2]; -6.81% in assay [3]; -9.66% in assay [4]; -7.68% in assay [5]; -4.57% in assay [6].
Take `COc1cc(N)c(Cl)cc1C(=O)NC[C@@H]1CCN2CCC[C@@H]12`: the activity change, negative = inhibition in assay [1] is -17.2% (inactive); in assay [2], -4.41%; in assay [3] it was -14.1%; in assay [4], -11.2%; in assay [5] it was -21.4%; in assay [6], -18.4%.
In the case of `Cc1ccc(NC(=O)Cn2nc3n(C(C)C)c(=O)c4ccc(C(=O)NC(C)C)cc4n3c2=O)c(Cl)c1`, the activity change, negative = inhibition in assay [1] was 7.09% (inactive); in assay [2], 7.08%; in assay [3] it was 2.19%; in assay [4] it was 7.8%; in assay [5], 1.15%; in assay [6] it was 7.43%.
Regarding `O=C(NCc1cc2n(n1)CCCN(C1CCCCC1)C2)c1cccc(F)c1`, the activity change, negative = inhibition in assay [1] is -1.85% (inactive); in assay [2], -1.07%; in assay [3], -0.04%; in assay [4] it was -13%; in assay [5], -2.3%; in assay [6] it was 3.54%.
Take `CCn1cc(S(=O)(=O)N2CCC(C3CCN(C(=O)NC)CC3)C2)cn1` (centres undefined): the activity change, negative = inhibition in assay [1] is -3.73% (inactive); in assay [2], -4.19%; in assay [3], -5.14%; in assay [4] it was -1.51%; in assay [5], -10.1%; in assay [6] it was 9.89%.
On to `CC1=C[C@@H](CNS(=O)(=O)c2cccc(C#N)c2)[C@H](C(C)C)C[C@H]1CC(=O)N(C)Cc1cccnc1`, for which the activity change, negative = inhibition in assay [1] is -5.31% (inactive); in assay [2], -4.49%; in assay [3], -3.45%; in assay [4], -4.55%; in assay [5] it was -23.9%; in assay [6] it was -6.65%.
On to `C=CCn1c(=O)c2ccc(C(=O)NC(C)C)cc2n2c(=O)n(CC(=O)NCc3ccccc3)nc12`, for which the activity change, negative = inhibition was 0.329% (inactive) in assay [1]; 7.7% in assay [2]; 1.61% in assay [3]; 12.5% in assay [4]; 0.93% in assay [5]; 4.28% in assay [6].
`O=C(Nc1ccc2ncnc(N3CCCCC3)c2c1)C1CCCCC1`: the activity change, negative = inhibition was -91.5% (active) in assay [1]; -90.3% in assay [2]; -88.7% in assay [3]; -91.6% in assay [4]; -92.3% in assay [5]; -90.6% in assay [6].
As for `CCCS(=O)(=O)N1CCCC(Cn2c(C)nc3cccnc32)C1` (centres undefined), the activity change, negative = inhibition in assay [1] was -1.28% (active); in assay [2], -90.9%; in assay [3], -3.03%; in assay [4], -2.37%; in assay [5], -5.85%; in assay [6], -1.53%.
On to `COc1ccc(NC(=O)CSc2nnc3n(CCCOC(C)C)c(=O)c4ccccc4n23)cc1`, for which the activity change, negative = inhibition in assay [1] was 6.36% (inactive); in assay [2], 1.3%; in assay [3], 1.9%; in assay [4], 7.77%; in assay [5], 6.56%; in assay [6], 5.87%.
As to `CC(C)CCn1c(=O)c2ccc(C(=O)NC(C)C)cc2n2c(=O)n(CC(=O)Nc3ccccc3)nc12`, the activity change, negative = inhibition in assay [1] is 3.2% (inactive); in assay [2] it was 2.47%; in assay [3], 0%; in assay [4], -0.014%; in assay [5], 2.58%; in assay [6], 3.82%.
As for `CC1(C)CC[C@]2(C(=O)O[C@@H]3O[C@H](CO)[C@@H](O)[C@H](O)[C@H]3O)CC[C@]3(C)C(=CCC4[C@@]5(C)CC[C@H](O[C@@H]6O[C@H](C(=O)O)[C@@H](O)[C@H](O)[C@H]6OC6OC(CO)C(O)C(O)C6O)C(C)(C)C5CC[C@]43C)[C@@H]2C1` (some centres undefined), the activity change, negative = inhibition in assay [1] was -21.1% (inactive); in assay [2], 2.46%; in assay [3], 8.94%; in assay [4], 8.45%; in assay [5], -9.17%; in assay [6] it was 7.25%.
With `O=C1NC(=NC2CCCC2)C2(CCCN([S+](=O)([O-])c3ccccc3)C2)N1c1cccnc1` (centres undefined), the activity change, negative = inhibition in assay [1] is -0.276% (inactive); in assay [2], -3.99%; in assay [3], -4.94%; in assay [4] it was -1.01%; in assay [5], -11%; in assay [6] it was -21.7%.
In the case of `CCCN1C(=O)c2c(C(=O)NCCc3ccco3)ncn2CC1(C)C(=O)NCc1ccc(C)cc1` (centres undefined), the activity change, negative = inhibition in assay [1] is 7.22% (inactive); in assay [2], 0.693%; in assay [3] it was 0.268%; in assay [4] it was 5.09%; in assay [5], 4.66%; in assay [6], 9%.
Regarding `Cc1ccc(Cn2c(=O)c3ccc(C(=O)NC(C)C)cc3n3c(=O)n(Cc4cccc(F)c4)nc23)cc1`, the activity change, negative = inhibition in assay [1] was 6.38% (inactive); in assay [2], 4.35%; in assay [3], 1.49%; in assay [4], 7.79%; in assay [5], 5.05%; in assay [6], 6.91%.
